Shown are actives, neighbours in structure and some others; about 3.1% of the full set was active somewhere.
A549 tox = Nrf2 qHTS screen for inhibitors: counterscreen for cytotoxicity; Potency, µM (doses to about 46 µM), inactives show top-dose activity change, negative = cytotoxicity, most hits filed as inhibitors; AID 504648, 2011; 390,000 tested, 0.16% active; A549 ARE-Fluc cells, CellTiter-Fluor viability, 18-24 h; also: potency is read from the fitted curve at half-maximal effect; % is scaled to controls: 0 for no effect and ±100 for the full control effect
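A549 ARE_Fluc cells in 5% FBS OPTI-MEM were exposed to compounds in concentration-response for 18-24 h at 37 deg C. Viability was read by CellTiter-Fluor fluorescence (Ex 405/Em 525) after 30 min, before the luciferase read.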
Mito fusion act = qHTS Assay for Small Molecule Inhibitors of Mitochondrial Division or Activators of Mitochondrial Fusion. S. cerevisiae fusion-defective mutant growth rescue, CellTiterGlo 48 h. Potency, µM (top dose mostly 46.1 µM), inactives show at the top dose growth rescue (activation), actives largely listed as activators. 320,000 tested, 0.23% active. AID 485298, 2010; also: potency is read from the fitted curve at half-maximal effect; % of control where 0% means no effect; nearly all actives have a fitted effect of over 45% in size
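S. cerevisiae fusion-defective temperature-sensitive mutants (e.g. fzo1-1, mgm1-5) grown 48 h at 37C in YPEG (ethanol/glycerol non-fermentable) medium with 23 nl compound per well; growth rescue read as CellTiterGlo luminescence.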
Nrf2 block = Nrf2 qHTS screen for inhibitors; 360,000 tested, 2.1% active; Potency, µM (top dose mostly 46 µM), inactives show at the highest dose activity change, negative = inhibition, actives largely listed as inhibitors; A549 ARE-Fluc reporter, luciferase luminescence, 18-24 h; AID 504444, 2011; also: potency is read from the fitted curve at half-maximal effect; % is scaled to controls: 0 for no effect and ±100 for the full control effect; nearly all actives have a fitted effect of over 60% in size
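In this cell-based qHTS, ARE-driven firefly luciferase in A549 cells reports Nrf2 activity; the luminescent signal after BugLite lysis is the measured value, with a prior CellTiter-Fluor read for cell health.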
TrxR1 substrate = qHTS Assay for Substrates of Mammalian Selenoprotein Thioredoxin Reductase 1 (TrxR1): qHTS; Potency, µM (titrated, usually from 114 µM), inactives show top-dose activity change, negative = substrate turnover; 390,000 tested, 0.01% active; AID 588456, 2011; purified TrxR1 substrate turnover, NADPH consumption readout; also: potency is read from the fitted curve at half-maximal effect; % is scaled to controls: 0 for no effect and ±100 for the full control effect; nearly all actives have a fitted effect of over 50% in size
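Rat TrxR1, dispensed at 90 nM, was prereduced with 400 uM NADPH (final) for 5 min at ~22 deg C, then incubated with compound 15 min before 400 uM selenite. A first-read NADPH fluorescence drop versus no-compound background flagged substrates.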
TrxR1 inh = qHTS Assay for Inhibitors of Mammalian Selenoprotein Thioredoxin Reductase 1 (TrxR1): qHTS; Thioredoxin reductase 1, cytoplasmic (Rattus norvegicus), O89049; recombinant rTrxR1, NADPH fluorescence consumption, selenite substrate; Potency, µM (titrated, usually from 114 µM), for the others: at the top dose activity change, negative = inhibition, hits mostly inhibitors; 390,000 tested, 1% active; AID 588453, 2011; also: potency is read from the fitted curve at half-maximal effect; % is scaled to controls: 0 for no effect and ±100 for the full control effect; nearly all actives have a fitted effect of over 65% in size
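Rat TrxR1 (90 nM in the dispensed reagent) was pre-reduced with 400 uM NADPH for 5 min at room temperature, then incubated with compound for 15 min. After 400 uM selenite was added, NADPH fluorescence (Ex 340/Em 450 nm) was followed for 8 min.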
IDH1 R132H inh = qHTS for Inhibitors of mutant isocitrate dehydrogenase 1 (IDH1): qHTS. Isocitrate dehydrogenase [NADP] cytoplasmic (Homo sapiens), O75874. IDH1-R132H enzyme, NADPH consumption, diaphorase/resazurin fluorescence. Potency, µM (doses to about 76.6 µM), inactives show at the top dose activity change, negative = inhibition, most hits filed as inhibitors. 390,000 tested, 0.093% active. AID 602179, 2012; also: potency is read from the fitted curve at half-maximal effect; % is scaled to controls: 0 for no effect and ±100 for the full control effect; nearly all actives have a fitted effect of over 65% in size
Target sequence (O75874 whole entry R132H, stated change not applied): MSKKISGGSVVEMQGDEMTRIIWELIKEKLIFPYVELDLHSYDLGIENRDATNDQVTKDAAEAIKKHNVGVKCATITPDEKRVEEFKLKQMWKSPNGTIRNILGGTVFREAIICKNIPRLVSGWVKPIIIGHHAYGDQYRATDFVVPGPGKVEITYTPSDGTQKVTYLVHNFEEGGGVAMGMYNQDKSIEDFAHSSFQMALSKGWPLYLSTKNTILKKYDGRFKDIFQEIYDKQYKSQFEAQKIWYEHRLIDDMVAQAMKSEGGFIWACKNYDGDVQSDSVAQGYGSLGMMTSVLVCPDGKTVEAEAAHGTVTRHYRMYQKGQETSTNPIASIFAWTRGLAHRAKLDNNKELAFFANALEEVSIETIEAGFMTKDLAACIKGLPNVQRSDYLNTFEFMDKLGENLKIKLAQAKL
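IDH1-R132H (0.5 ug/mL) preincubated 30 min with compound, then NADPH (0.016 mM) and alpha-KG (2 mM) added; 80 min at RT, pH 7.5. Remaining NADPH coupled via diaphorase/resazurin to fluorescence (540/590 nm); concentration-response curves normalized to no-enzyme control.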
IDH1 autofl = qHTS for Inhibitors of mutant isocitrate dehydrogenase 1 (IDH1): Cherrypicks Autofluorescence Interference. 750 tested, under 10 active. inhibition of signal, % at 51.2 µM. shares compounds with IDH1 R132H inh. AID 623980, 2012. Resorufin detection reagent fluorescence interference, cell-free;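 also: 0% = wells with normal resorufin and full inhibition = wells lacking resorufin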
WT IDH1 inh = qHTS for Inhibitors of mutant isocitrate dehydrogenase 1 (IDH1): Cherrypicks in WT IDH1. AID 623995, 2012. WT IDH1 enzyme, NADPH diaphorase/resazurin fluorescence. Potency, µM (series often up to 115 µM), for the others: at the highest dose activity change, negative = inhibition, actives largely listed as inhibitors. 750 tested, 9% active. shares compounds with IDH1 R132H inh;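 also: potency is read from the fitted curve at half-maximal effect; 0% = full WT IDH1 enzyme control and full inhibition = no enzyme wells; nearly all actives have a fitted effect of over 55% in size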
Target sequence (O75874 whole entry, looked up): as the sequence (O75874 whole entry R132H, stated change not applied) above, with H132R counted along it
mIDH1 confirm = qHTS for Inhibitors of mutant isocitrate dehydrogenase 1 (IDH1): Confirmation of Cherrypicks | shares compounds with IDH1 R132H inh | IDH1 R132H enzyme, NADPH diaphorase/resazurin fluorescence | Potency, µM (titrated, usually from 76.6 µM), inactives show at the top dose activity change, negative = inhibition, actives largely listed as inhibitors | 750 tested, 83% active | AID 624002, 2012; also: potency is read from the fitted curve at half-maximal effect; nearly all actives have a fitted effect of over 50% in size
The depositor's hits bear a star; ? = inconclusive; nt = no result given; [ ] = dose if it differs, or a comment. Calls follow the shape of the dose curve; as a rule, active = well fitted curve in the direction sought with a large enough effect; inconclusive = small, poorly fitted or top-dose-only effect, or another doubt; inactive = no such curve, though single readings can be large; an effect the other way counts as inactive or inconclusive.

SMILES | A549 tox | Mito fusion act | Nrf2 block | TrxR1 substrate | TrxR1 inh | IDH1 R132H inh | IDH1 autofl | WT IDH1 inh | mIDH1 confirm
COc1cc(Cl)c(C)cc1NC(=O)CC1Oc2ccccc2NC1=O (stereo unspecified) | 1% | nt | 13% | -6% | 12% | -2% | nt | nt | nt
CCCSc1ncc(Cl)c(C(=O)NCc2ccc(OC)cc2)n1 | -3% | nt | ? | 7% | 13% | nt | nt | nt | nt
CCCCOc1ccc(/C=N/NC(=S)Nc2cccc(C)c2C)cc1 | 0% | -2% | -9% | -14% | -13% | ? | 2 | -1% | 11µM*
Cc1cc(C)n2ncc(C(=O)Nc3ccccc3)c2n1 | 1% | nt | 20% | nt | nt | nt | nt | nt | nt
COc1ccccc1Cc1nc2ccccc2nc1SCC(=O)N1CCC(C)CC1 | 7% | nt | nt | 3%[57.1 µM] | 0%[57.1 µM] | 7% | nt | nt | nt
C=CCn1c(SCc2nc3sc(C(=O)O)c(C)c3c(=O)[nH]2)nnc1-c1ccc(C(C)(C)C)cc1 | 4% | 2% | -9% | -2% | 7% | ? | -5 | 2% | 22µM*
COc1ccc(C2Nc3cccc4cccc(c34)N2)cc1 | -5% | -4% | 17% | 6% | ? | 21% | nt | nt | nt
CC1=C(C#N)c2nc(N)c(C#N)c(C)c2/C1=C\c1ccc(-c2ccccc2C(=O)O)o1 | -18% | 6% | -8% | 0%[57.1 µM] | -37% | ? | -1 | 25µM* | 35µM*
COc1ccc(N(C(=O)Cn2cnc3ccccc32)C(C(=O)NC2CCCCC2)c2ccccc2)cc1 (stereo unspecified) | -19% | 0% | ? | -4% | 0% | 9.3µM* | 1 | -6% | 2.8µM*
CCCc1noc2c1C(c1cc(Br)ccc1F)C(C#N)=C(N)N2 (stereo unspecified) | -5% | -1% | ? | 2% | 0%[57.1 µM] | 52µM* | 0 | -1% | 40µM*
Cc1ccc2c(c1)/C(=N/N1C(=O)c3ccccc3C1=O)C(=O)N2 | -4% | 0% | 8% | -5% | -8% | 46µM* | 1 | 6% | 7.9µM*
COc1ccc(-c2nn3c(-c4ccccc4C)nnc3c3ccccc23)cc1 | -19% | nt | ? | 17% | 21% | ? | -2 | 2% | 22µM*
COc1ccc(C2=CC3=C(Br)C(=O)C(C)(OC(=O)C4CCCC4)C(=O)C3=CO2)cc1 (stereo unspecified) | -9% | -3% | 6% | 4% | ? | -13% | nt | nt | nt

Screening data (PubChem BioAssay)
